Measured values as given in the OligoGym collection.
Note: reference of the scale not given here.

Each sequence was assayed against SPESP1 (assay: pooled miR-30 sensor sort-seq; sequence = guide strand). Settings: shRNA.
ATGTATTGAATACTGTAGCAGC gave a sensor-assay potency score (higher = more potent) of -1.16. TTGTTTTTAATTTATGTTCTGC was tested, and the sensor-assay potency score (higher = more potent) was 0.0799. For TAGATGATTCAGTAACAACTGG, the sensor-assay potency score (higher = more potent) was -0.346. For TTAATTTATGTTCTGCTGCTGC, the sensor-assay potency score (higher = more potent) was -0.241. For TTTCTATCGCAGTTTCACCTGA, the sensor-assay potency score (higher = more potent) was -0.0302. Sequence TAGATTTTTTCTCACGACCTGG has a sensor-assay potency score (higher = more potent) of -0.569. TAGATCTAGAATTACACAGCAT was tested, and the sensor-assay potency score (higher = more potent) was -0.409.

Each sequence was assayed against SPINK5 in the same assay as above. Settings: shRNA.
In the case of TCTCTTTTGACTTTTGCTCTGG, the sensor-assay potency score (higher = more potent) is reported as -0.0301. For TTTTCTTGAAGCTTTGCCCTTT, the sensor-assay potency score (higher = more potent) was 0.275. In the case of TTTCTTTTGCTTCTTGCTGGAA, the sensor-assay potency score (higher = more potent) is reported as -0.544. For TTATTGATGTGCATCTTGCCAT, the sensor-assay potency score (higher = more potent) was -0.0441. TTGAAAAAATTTCTTATCCTGG showed a sensor-assay potency score (higher = more potent) of -0.827. With TTGTGCATCCAAGTCTTCCATC the sensor-assay potency score (higher = more potent) was -1.09. Sequence ATACTCAGCACATTCGTCCTGA has a sensor-assay potency score (higher = more potent) of 0.519. Sequence TTTAAAATCATCACAATTCAGC has a sensor-assay potency score (higher = more potent) of -0.669. In the case of TTTTGTTTCTAGCTCGTGCTTC, the sensor-assay potency score (higher = more potent) is reported as 0.162. In the case of TTGAGAAGCTCTAACATGGGAT, the sensor-assay potency score (higher = more potent) is reported as -0.174. With TTGTATAGAACTTTCCATCAGC the sensor-assay potency score (higher = more potent) was -0.111. Sequence TTGCTCTTGCTCTTTCTTCTTG has a sensor-assay potency score (higher = more potent) of -0.499.

Each sequence was assayed against SPINK6 in the same assay as above. Settings: shRNA.
TAAAAAGCAGAAAAGAGCCAGA was tested, and the sensor-assay potency score (higher = more potent) was -0.281. For TTCCCGAGTGCAGTAGACCTTG, the sensor-assay potency score (higher = more potent) was -0.732. In the case of TTTATTGCCATATGTCTGGCCA, the sensor-assay potency score (higher = more potent) is reported as -0.38. ACAGTCAACCTGTCCTCCCTGA was tested, and the sensor-assay potency score (higher = more potent) was -0.55. TTAGATTCCCGAGTGCAGTAGA gave a sensor-assay potency score (higher = more potent) of 0.5. Sequence TGAATTAAAGGAATCCACCAGC has a sensor-assay potency score (higher = more potent) of -0.148. With TAATCTTTCCACCACTTTTCAC the sensor-assay potency score (higher = more potent) was -1.05. In the case of TAGACATACATTGAACTCCTCA, the sensor-assay potency score (higher = more potent) is reported as -0.369. Sequence TATTGCCATATGTCTGGCCATC has a sensor-assay potency score (higher = more potent) of -1.73. GAACTCACCACAGTCAACCTGT showed a sensor-assay potency score (higher = more potent) of -0.413. For TGCTTTAGGCTAATCTTTCCAC, the sensor-assay potency score (higher = more potent) was -0.643. With TTAGGCTAATCTTTCCACCACT the sensor-assay potency score (higher = more potent) was -0.87.

Each sequence was assayed against SPOCK1 in the same assay as above. Settings: shRNA.
Sequence ATATTCTAGGTCATCCAGCAGG has a sensor-assay potency score (higher = more potent) of -0.735. TTCCGCAACTCCTTGTCTGTGC showed a sensor-assay potency score (higher = more potent) of 0.679. TTTGTCATCATCCTCATCCTCA was tested, and the sensor-assay potency score (higher = more potent) was 0.0865. Work on TTGCACTTGACCAAATTCGAAG yielded a sensor-assay potency score (higher = more potent) of -1.14. Sequence TATTTGTCCACACACCAGCACT has a sensor-assay potency score (higher = more potent) of -1.26. Sequence TTGCACTTGGATGTGTAGGAGT has a sensor-assay potency score (higher = more potent) of -0.759. In the case of TTGTCTGTGCAGGCACTCCTTT, the sensor-assay potency score (higher = more potent) is reported as -0.821. TCATAGTTCATGTCCAACTTGT was tested, and the sensor-assay potency score (higher = more potent) was 0.349. TCCAACTTGTTGAACATCCAGC showed a sensor-assay potency score (higher = more potent) of -1.54.
